# Assay results from PubChem BioAssay AID1851 (National Center for Advancing Translational Sciences (NCATS), 2009).
# Screen size: about 16,000 compounds; about 2,600 (16%) were called active. Roughly 20% stayed inconclusive and do not appear here. Calls follow the shape of the dose curve; as a rule, active = well fitted curve in the direction sought with a large enough effect; inconclusive = small, poorly fitted or top-dose-only effect, or effect the other way; inactive = no such curve, though single readings can be large or run the other way. Only a sample is shown.
# Biological target: Cytochrome P450 2D6 (Homo sapiens) (UniProt P10635)
# Sequence (P10635 whole entry, looked up): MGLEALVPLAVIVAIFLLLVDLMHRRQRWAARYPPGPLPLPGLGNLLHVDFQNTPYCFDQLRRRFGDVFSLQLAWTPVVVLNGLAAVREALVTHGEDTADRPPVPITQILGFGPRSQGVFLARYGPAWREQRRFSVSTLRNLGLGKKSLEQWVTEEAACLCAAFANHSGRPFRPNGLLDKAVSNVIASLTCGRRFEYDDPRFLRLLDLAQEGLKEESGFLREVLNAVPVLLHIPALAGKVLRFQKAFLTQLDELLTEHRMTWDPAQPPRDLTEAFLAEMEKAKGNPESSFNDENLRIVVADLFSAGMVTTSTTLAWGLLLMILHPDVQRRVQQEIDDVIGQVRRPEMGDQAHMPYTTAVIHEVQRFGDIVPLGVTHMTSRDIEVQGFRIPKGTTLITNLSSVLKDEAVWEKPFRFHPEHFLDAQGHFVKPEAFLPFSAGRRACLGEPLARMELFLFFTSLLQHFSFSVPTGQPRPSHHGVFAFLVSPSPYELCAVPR
# Assay: Cytochrome panel assay with activity outcomes
# Details: recombinant CYP, pro-luciferin dealkylation, luminescence, p450-cyp2d6; series mostly up to 57.1 µM
# % is scaled to controls: 0 for no effect and ±100 for the full control effect.
Compound,AC50,"activity, negative = inhibition"
CN(C)c1ccc(-c2ccc3ncnc(N(C)C)c3c2)cc1,inactive,
CC(=O)Nc1cc(S(=O)(=O)Nc2ccccc2)c(C)cc1C,inactive,
CN1CCN(c2ncc3nc(-c4ccc(F)cc4)c(=O)n(Cc4cccs4)c3n2)CC1,inactive,
COc1ccccc1-c1ccc2ncnc(N3CCOCC3)c2c1,inactive,
O=C(CN(C(=O)CSc1nc2ccccc2o1)c1cccc(F)c1)NC1CCCCC1,12600 nM (active),
NS(=O)(=O)c1ccc(N=Nc2cc3ccccc3c(C(=O)O)c2O)cc1,,4.38% [at 11.4 µM] (inactive)
O=c1[nH][nH]c(=S)c(=O)[nH]1,,0.16% [at 11.4 µM] (inactive)
Fc1ccc(CSc2ncnc3sc4c(c23)CCCC4)cc1,inactive,
CCOC(=O)c1sc(NC(C)=O)nc1-c1ccccc1,inactive,
Cc1ccc(-n2nnnc2-c2cnc3ccc(Cl)cc3c2-c2ccccc2)cc1,inactive,
CCN(Cc1cc(Cl)cc(C)c1O)Cc1c(O)ccc2ccccc12,1260 nM (active),
Cc1nn(C(C)(C)C)c(OC(=O)c2ccco2)c1Sc1ccccc1,inactive,
NC(=O)OCC(COC(N)=O)c1ccccc1,794 nM (active),
CNc1ccnc(-c2ccccc2CN(C)C)n1,39.8 nM (active),
O=C(c1ccco1)N1CCC2(CCCN(C(c3ccccc3)c3ccccc3)C2)CC1,10000 nM (active),
O=C(O)CN(CCN(CC(=O)O)CC(=O)O)CCN(CC(=O)O)CC(=O)O,inactive,
O=C(c1ccco1)N1CCC2(CCN(Cc3ccccc3)CC2)CC1,3980 nM (active),
CC(=O)c1ccc(N2CCC(c3cc(-c4ccc(Cl)cc4Cl)n[nH]3)CC2)c([N+](=O)[O-])c1,inactive,
NC1=C(O)C(=O)[C@H](c2c[nH]c3ccc(OCc4ccccc4)cc23)O1,,-2.34% [at 11.4 µM] (inactive)
O=C(O)C(Cc1cccs1)C(=O)O,,21.5% [at 11.4 µM] (inactive)
O=C1OCCC1Sc1nnc(-c2ccc(O)cc2)o1 (stereo not given),inactive,
CN(C)c1ncnc2ccc(-c3ccccc3C#N)cc12,inactive,

Compound,AC50,"activity, negative = inhibition"
CCc1ccc2[nH]c(O)c(N=Nc3nc(-c4ccccc4)cs3)c2c1,inactive,
C=C(C)C1Cc2nc(N)nc(C)c2C1 (stereo not given),inactive,
O=C(O)/C=C\C(=O)N1Cc2cc3ccccc3nc2C1,,-1.33% [at 11.4 µM] (inactive)
COc1ccc(CNc2nc3ccccc3n2Cc2ccccc2)cc1OC,794 nM (active),
COc1ccc(/C=C(/NC(C)=O)C(=O)O)cc1,inactive,
O=C(CSc1nnc2c(n1)[nH]c1ccc(F)cc12)OCc1ccccc1,inactive,
Cc1cccc(CNc2ccnc(-c3cccnc3)n2)c1,631 nM (active),
COCCn1c(=O)c(-c2cccc(C#N)c2)nc2cnc(N3CCOCC3)nc21,inactive,
CN1CCN(C(=O)c2ccc(COc3ccc(C(C)(C)C)cc3)o2)CC1,4470 nM (active),
O=c1c(-c2cc(F)cc(F)c2)nc2cnc(N3CCOCC3)nc2n1C1CC1,inactive,
Cc1cc(NC(=O)C2CCCCC2)nc2c1c(=O)oc1ccccc12,20000 nM (active),
COCCNC(=O)c1ccc2c(c1)nc(C)n2-c1cc(OC)c(OC)c(OC)c1,inactive,
CCS(=O)(=O)N1CCC[C@H]2CN3CCc4cc(OC)ccc4[C@@H]3C[C@@H]21,inactive,
CN(C)CCn1nnnc1SCC1=C(C(=O)O)N2C(=O)[C@@H](NC(=O)Cc3csc(N)n3)[C@@H]2SC1,inactive,
CC(C)(C)C(=O)NNC(=O)CCCOc1ccc(Cl)cc1Cl,inactive,
COCCn1c(=O)c(-c2ccc(F)c(F)c2)nc2cncnc21,inactive,
CN1CCN(c2ncc3nc(-c4cccs4)c(=O)n(Cc4cccs4)c3n2)CC1,inactive,
O=C(NC(=S)Nc1cccc(Cl)c1N1CCCCC1)c1ccco1,inactive,
O=c1cc(CSc2nnc(-c3cccnc3)n2-c2ccccc2F)nc2sccn12,inactive,
CCN(CC)c1ccc2cc(C(C)=O)c(=O)oc2c1,inactive,
Cc1ccc(CNC(=O)C2CCC(=O)N2C2CCCCC2)cc1 (stereo not given),inactive,
O=C(O)CCCSc1ccccc1,,0.436% [at 11.4 µM] (inactive)

Compound,AC50,"activity, negative = inhibition"
CCCCC(=O)Nc1nnc(SCC(=O)NC2CCCC2)s1,inactive,
Brc1ccc2cccnc2c1,inactive,
O=C(c1ccco1)N1CCC[C@@]2(CCN(Cc3ccccc3)C2)C1,2000 nM (active),
COc1ccc(C=Nc2c(O)ccc3ccccc23)cc1OC,,-7.34% [at 11.4 µM] (inactive)
C#CCCCO/N=C1/C[C@@H](O)[C@@H](O)[C@@H]2[C@@H]3C(=O)N([C@@H](C)c4ccccc4)C(=O)[C@H]3CC[C@@H]12,,-9.9% [at 11.4 µM] (inactive)
Cc1ccc(C2CC2C(=O)NN)cc1 (stereo not given),inactive,
C=CCSc1nc(NC)c2sccc2n1,inactive,
CCN1C(=O)[C@H]2[C@H]3[C@H](O)[C@H](O)C/C(=N/OCC(C)C)[C@@H]3CC[C@@H]2C1=O,,8.5% [at 11.4 µM] (inactive)
Cc1c(OC(=O)c2ccc([N+](=O)[O-])cc2)c2c(c[n+]1C)COC(C)(C)OC2,inactive,
Cc1cc(Oc2ccccc2)nc(NCc2ccccc2)n1,inactive,
COc1ccccc1CN1CC[C@@]2(CCCN(C(=O)c3ccco3)C2)C1,501 nM (active),
COc1ccc(-c2nc3cnc(N4CCNCC4)nc3n(C)c2=O)cc1,inactive,
CC(C)(CCc1nc2ccccc2[nH]1)C(=O)O,,-1.31% [at 11.4 µM] (inactive)
CC(=O)N1CCC2(CC1)CN(Cc1ccccc1)C2,inactive,
CN(C)C(=O)c1ccc(-c2ccc3ncnc(N(C)C)c3c2)cc1,inactive,
C=CCn1c(NCc2ccccc2)nc2ccccc21,398 nM (active),
COc1ccccc1C(=O)NC(=S)N1CCCc2ccccc21,inactive,
Cc1nc2sccn2c(=O)c1Cl,inactive,
CCN(CC)Cc1c(O)c(Cl)cc2c3c(c(=O)oc12)CCCC3,2510 nM (active),
CC(C)CC(=O)Nc1sc2c(c1C#N)CC(C)(C)NC2(C)C,7940 nM (active),
Cc1cc(C(C)(C)C)cc(CNC2CCCCC2)c1O,501 nM (active),
